# The whole screen tested about 5,500 compounds, of which about 2,000 (36%) were called active. Another 18% or so got no clear call; they are omitted. The list shows a part of the results. Values without a mark were called inactive. No stated cut-off is given here; in the data, active means normalized growth mostly below about 0.91 (no sharp cut-off); inconclusive means no clear call, values can overlap the other calls; inactive means mostly above about 0.92.
# Experiment: chemical genetic growth profiling, strain panel (AID 1159580);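 further: tested at 20 µM; growth read once vehicle control cultures reached saturation at 30 °C; 1 = growth at the plate median or of vehicle wells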
# Details: S. cerevisiae deletion strains, growth OD
# [1] = locus YAL013W, strain DEP1, stronger effect = lower value
# [2] = locus YDR150W, strain NUM1, stronger effect = lower value
# [3] = locus YGR078C, strain PAC10, stronger effect = lower value
# [4] = locus YJR075W, strain HOC1, stronger effect = lower value
# [5] = locus YNL153C, strain GIM3, stronger effect = lower value
# [6] = locus YPL241C, strain CIN2, stronger effect = lower value
smiles,measurement,setting,value
N#Cc1csc([N+](=O)[O-])c1,normalized growth,[1],0.944
same,normalized growth,"locus YBR229C, strain ROT2, stronger effect = lower value",0.908 (active)
same,normalized growth,"locus YCL061C, strain MRC1, stronger effect = lower value",0.937
same,normalized growth,"locus YDL101C, strain DUN1, stronger effect = lower value",0.817 (active)
same,normalized growth,"locus YDL134C, strain PPH21, stronger effect = lower value",0.892 (active)
same,normalized growth,[2],0.885
same,normalized growth,"locus YEL061C, strain CIN8, stronger effect = lower value",0.797 (active)
same,normalized growth,[3],0.86 (active)
same,normalized growth,"locus YHR030C, strain SLT2, stronger effect = lower value",0.363 (active)
same,normalized growth,"locus YHR087W, strain rtc3, stronger effect = lower value",0.917
same,normalized growth,"locus YJR043C, strain POL32, stronger effect = lower value",0.929
same,normalized growth,[4],0.86 (active)
same,normalized growth,"locus YKL190W, strain CNB1, stronger effect = lower value",0.923 (active)
same,normalized growth,"locus YLR039C, strain RIC1, stronger effect = lower value",0.687 (active)
same,normalized growth,"locus YLR058C, strain SHM2 (second series), stronger effect = lower value",0.951
same,normalized growth,"locus YLR085C, strain ARP6, stronger effect = lower value",0.456 (active)
same,normalized growth,"locus YLR262C, strain YPT6, stronger effect = lower value",0.795 (active)
same,normalized growth,"locus YML094W, strain GIM5, stronger effect = lower value",0.809 (active)
same,normalized growth,"locus YMR219W, strain ESC1, stronger effect = lower value",0.941 (active)
same,normalized growth,"locus YNL128W, strain TEP1, stronger effect = lower value",0.942
same,normalized growth,[5],0.901 (active)
same,normalized growth,"locus YNL298W, strain CLA4 (second series), stronger effect = lower value",0.823 (active)
same,normalized growth,"locus YNL322C, strain KRE1, stronger effect = lower value",1.01
same,normalized growth,"locus YNR030W, strain Alg12, stronger effect = lower value",0.834 (active)
same,normalized growth,"locus YOL006C, strain TOP1, stronger effect = lower value",0.369 (active)
same,normalized growth,"locus YPL055C, strain LGE1, stronger effect = lower value",0.872
same,normalized growth,[6],0.744 (active)
same,normalized growth,"locus YPR135W, strain CTF4, stronger effect = lower value",0.46 (active)
N#Cc1cc2nc(O)c(O)nc2cc1[N+](=O)[O-],normalized growth,[1],0.985
same,normalized growth,"locus YAL040C, strain CLN3, stronger effect = lower value",0.989
same,normalized growth,"locus YCL061C, strain MRC1 (second series), stronger effect = lower value",0.998
same,normalized growth,[2],0.993
same,normalized growth,"locus YDR363W, strain ESC2, stronger effect = lower value",1.01
same,normalized growth,"locus YER002W, strain NOP16, stronger effect = lower value",1.01
same,normalized growth,[3],0.979
same,normalized growth,"locus YGR229C, strain SMI1, stronger effect = lower value",1.02
same,normalized growth,[4],1
same,normalized growth,"locus YMR307W, strain GAS1, stronger effect = lower value",0.991
same,normalized growth,[5],0.984
same,normalized growth,"locus YNL175C, strain NOP13, stronger effect = lower value",0.995
same,normalized growth,"locus YNL197C, strain WHI3, stronger effect = lower value",0.997
same,normalized growth,"locus YNL224C, strain SQS1, stronger effect = lower value",0.979
same,normalized growth,"locus YOR083W, strain WHI5 (second series), stronger effect = lower value",0.994
same,normalized growth,[6],1
